The list is not random: actives were taken first. Their share in the collection is about 22%.
CYP2C9 act – CYP2C9 (human) activation; activation factor at 5 µM; AID 1024; 1.4% of 96,000 active; P11712; recombinant CYP2C9, luciferin-H conversion, luminescence; active compounds read high; factor 1 = untreated enzyme, 0 = blocked;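 active means activation factor of 2 or more for CYP2C9 at a 5 µM dose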;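 further: 0 = sulfaphenazole-blocked wells and 1 = vehicle-only wells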
Target sequence (P11712 whole entry, looked up): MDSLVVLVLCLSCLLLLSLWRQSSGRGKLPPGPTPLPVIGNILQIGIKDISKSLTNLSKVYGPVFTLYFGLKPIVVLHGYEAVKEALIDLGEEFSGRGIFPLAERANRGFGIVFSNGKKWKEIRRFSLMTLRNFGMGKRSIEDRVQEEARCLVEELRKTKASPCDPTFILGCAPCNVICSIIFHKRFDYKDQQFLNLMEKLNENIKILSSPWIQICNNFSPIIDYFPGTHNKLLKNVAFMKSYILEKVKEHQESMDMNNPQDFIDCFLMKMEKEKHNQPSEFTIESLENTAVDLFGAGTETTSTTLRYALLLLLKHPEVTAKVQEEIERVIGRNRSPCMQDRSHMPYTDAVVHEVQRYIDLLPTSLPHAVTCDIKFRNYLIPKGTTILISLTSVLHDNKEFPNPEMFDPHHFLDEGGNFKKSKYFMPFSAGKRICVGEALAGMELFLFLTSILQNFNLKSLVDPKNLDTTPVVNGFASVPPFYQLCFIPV
CYP2C19 inh – human CYP2C19 inhibition; inhibition, % at 5 µM; 21% of 96,000 active; P33261; CYP2C19 Supersomes, luciferin-H EGE luminescence, 30 min;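 active means CYP2C19 inhibition above a set limit at 5 µM in the primary screen, cut at about 50% in these data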;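 further: plate controls were negative control wells for no effect and 2.5 mM tranylcypromine positive control for full effect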
F-actin modifier – cytoskeleton assembly modification. HUVEC TNFa F-actin phalloidin imaging, high content. inhibition, % at 2 µM. 0.18% of 91,000 active;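 active means inhibition above the batch mean plus 3 SD and confirmed as a hit by visual image inspection, cut at about 30% in these data, passing the limit was not always enough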
E-sel TNF inh – blocks E-selectin expression induced by TNF alpha; inhibition, % at 2 µM; HUVEC TNFa-induced E-selectin immunofluorescence, high content; 0.71% of 120,000 active;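 active means inhibition above the batch mean plus 3 SD, and confirmed as a hit on visual image review, cut at about 43% in these data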;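 further: 0% = TNF-stimulated DMSO wells and 100% = unstimulated control wells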
CYP2C9 inhib – blocks human cytochrome P450 2C9 | CYP2C9 Supersomes, luciferin-H conversion, luminescence | inhibition, % at 5 µM | 20% of 96,000 active | AID 777;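 active means blocking of liver enzyme CYP2C9 beyond about 50% at 5 µM, limit read from the data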
CYP2C19 act – increases human CYP2C19 enzyme activity; recombinant CYP2C19, luciferin-H EGE luminescence; active compounds read high; 0 = fully inhibited enzyme, 1 = untreated enzyme; P33261; activation factor at 5 µM; 96,000 tested, under 10 active; AID 1025;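 active means activation factor of at least 2 at 5 µM in the primary screen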;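 further: 0 = wells with 2.5 mM tranylcypromine and 1 = vehicle-only wells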
Starred values were filed as active, the others as inactive; / = no result given.

SMILES	CYP2C9 act	CYP2C19 inh	F-actin modifier	E-sel TNF inh	CYP2C9 inhib	CYP2C19 act
CCCC(=O)Nc1nc2c(c(=O)[nH]1)CCCC2	1	2.9	-2.6	-5.3	-0.6	1
CCCSc1cc(=O)n(-c2ccc(F)cc2)nc1C(=O)OCC	/	/	/	-23.8	/	/
CCOc1cc(CNCCO)cc(Br)c1OCc1cccs1	1	44.7	-19.4	-8.5	4.5	0.6
Cc1ccc(-n2c(=O)c3c4c(sc3n(Cc3cc(=O)n5ccccc5n3)c2=O)CCC4)cc1C	/	/	/	89.8*	/	/
COC(=O)COc1ccc(S(=O)(=O)NCCC2=CCCCC2)cc1Cl	0.7	96.9*	-12.0	-3.6	29.0	0
N#CC1=C(N)SC(C(=O)c2ccccc2)C1c1cccs1 (configuration not stated)	/	/	-0.8	-21.3	/	/
O=c1c([N+](=O)[O-])c(N2CCCCC2)c2ccccc2n1-c1ccccc1	1.1	-8.9	5.8	-6.4	-12.2	1.1
CC(Cl)C(=O)c1ccc2c(c1)CCN2C(=O)C1CC1 (configuration not stated)	/	/	/	16.5	/	/
CC1=C(C(=O)OCC2CCCO2)C(c2cccc(O)c2)NC(=O)N1 (configuration not stated)	0.8	67.2*	-1.9	-8.1	19.5	0.3
Cn1c(CCNC(=O)c2ccco2)nc2cc(NS(=O)(=O)c3ccc(Cl)cc3)ccc21	0	88.9*	-27.6	45.8	98.2*	0.1
CCOC(=O)c1c(NC(=O)CSc2nnc(CNc3ccc(F)cc3)o2)sc(C)c1C	0.4	11.5	-19.9	-5.8	62.6*	0.9
Cc1noc(C)c1COc1cccc(C(=O)NCc2ccccc2Cl)c1	0.5	58.1*	1.9	11.4	53.2*	0.4
Cc1cc(O)c(-c2ccno2)cc1Cl	/	/	/	-9.5	/	/
COc1ccccc1CNC(=O)COC(=O)/C=C/c1cccs1	/	/	/	-8.6	/	/
O=C(c1ccncc1)N(Cc1ccccc1)Cc1nc2ccccc2c(=O)[nH]1	0.1	55.7*	/	-86.8	92.7*	0.4
COc1cc(C2NC(=O)NC(C)=C2C(=O)OC2CCCCC2)cc(Br)c1O (configuration not stated)	0	79.4*	17.4	/	95.7*	0.2
Cc1ccc(NC(=O)Cc2n[nH]c(=S)n2C)cc1	/	/	/	7.6	/	/
CC(=O)CSc1nc2ccccc2o1	/	/	1.7	7.7	/	/
COC(=O)c1cn(CCOc2ccc(C)cc2)c2ccccc12	0.3	68.7*	-6.5	-1.4	70.4*	0.3
Nc1n[nH]c(CCCO)n1	/	/	/	-13.4	/	/
CCOC(=O)c1c(-c2ccccc2)nc2ccccn12	0.9	-0.8	-1.5	1.8	13.7	1
CN(CC(=O)NCCC1=CCCCC1)S(=O)(=O)c1ccc2c(c1)CCC(=O)N2	0.7	3.8	-10.6	/	32.4	1
COc1cc(CNc2nc3ccccc3[nH]2)cc(OC)c1OC	/	/	-0.4	-7.7	/	/
CC(C)c1csc(CN2CCN(CCc3ccccc3)C(CCO)C2)n1 (configuration not stated)	/	/	/	-13.2	/	/
CC1C/C(=C/c2ccccn2)C(=O)/C(=C/c2ccccn2)C1 (configuration not stated)	/	/	/	99.9*	/	/
SMILES	CYP2C9 act	CYP2C19 inh	F-actin modifier	E-sel TNF inh	CYP2C9 inhib	CYP2C19 act
Cc1ccc(S(=O)(=O)NCCC(=O)Nc2ccc3c(c2)OCO3)cc1	0.1	84.5*	4.2	-19.3	94.8*	0.2
CN1CCN(c2ccccc2NC(=O)c2ccc(-c3ccccc3)cc2)CC1	0.3	94.5*	10.0	-14.4	70.5*	0.1
CCOC(=O)c1cccc(NC(=O)CSc2nnc(-c3ccoc3C)n2CC)c1	0.3	43.1	31.2	1.8	70.0*	0.6
Cc1cc(C)n2nc(SCn3nnc4ccccc4c3=O)nc2n1	0.9	72.5*	-8.2	/	7.9	0.3
Cc1ccccc1NC(=O)CNc1ccccc1C(=O)NCc1ccco1	0.8	68.1*	10.1	15.1	24.4	0.3
COc1cc2c(cc1OC)C(c1ccc(-c3cc(Cl)ccc3Cl)o1)=NCC2	0.1	72.8*	6.0	-41.0	89.1*	0.3
O=C1C2ON(c3ccccc3)C(c3ccncc3)C2C(=O)N1c1ccccc1 (configuration not stated)	0.1	99.5*	-0.6	/	86.0*	0
Cc1ccc(C(=O)NCc2ccco2)cc1S(=O)(=O)N1CCOCC1	1	-2.6	-16.2	25.7	4.0	1
CCn1cnc2sc(C(=O)N3CCN(Cc4ccc5c(c4)OCO5)CC3)c(C)c2c1=O	0.2	85.2*	47.6	13.6	75.3*	0.1
O=C(CCc1ccccc1)Nc1ccccc1C(=O)NCc1ccco1	/	/	1.1	7.2	/	/
Cc1ccc(S(=O)(=O)c2c(COC(=O)c3ccc(Cl)cc3)c(-c3ccccc3)nn2C)cc1	0.5	66.9*	-11.7	5.6	51.9*	0.3
C=C1C2(C(=O)Nc3nccs3)CCC(C2)C1(C)C (configuration not stated)	0.9	37.3	-36.0	/	8.8	0.6
COc1ccc(CCNC(=O)C2CCN(S(=O)(=O)c3cnc[nH]3)CC2)cc1OC	0.3	21.1	/	-22.8	72.9*	0.8
COc1cccc(-c2cc(C(=O)Nc3cccc(O)c3)no2)c1	2.3*	-7.2	-23.0	27.8	-129.8	1.1
O=C(NCCC1=CCCCC1)C1CCN(S(=O)(=O)c2cccc3nsnc23)CC1	/	/	0.0	-12.0	/	/
O=C1C(=C(c2ccccc2)c2ccccc2)Nc2ccccc21	0.1	63.6*	6.4	-28.2	89.1*	0.4
O=C1CCCCC1Sc1nnc(Cc2cccs2)n1CCc1ccccc1 (configuration not stated)	0.3	67.7*	/	16.7	69.7*	0.3
CCc1ccc(NC(=O)N(CCOC)C2CCN(C(C)=O)CC2)cc1	1.2	7.5	8.9	-6.5	-17.0	0.9
CCCN1C(=O)CC(C(=O)OC)=C1C	0.9	-5.7	-14.3	4.8	10.0	1.1
COCCN1C(=O)C(=O)/C(=C(/O)c2cccc(OC)c2)C1c1ccc(C)o1 (configuration not stated)	1	-8.3	16.2	-43.1	1.9	1.1
COc1cccc(Nc2nc(-c3sc(NC(=O)c4ccco4)nc3C)cs2)c1	0.3	47.3	16.3	-4.1	72.4*	0.5
CCOC(=O)c1sc2ncnc(NCc3ccco3)c2c1C	0.6	41.4	-4.3	5.2	38.5	0.6
COc1ccc(-c2nnn(CC#N)n2)cc1OC	0.4	84.2*	-10.0	-2.2	61.6*	0.2
Nc1cc2c([N+](=O)[O-])cccc2o1	0.9	-11.4	7.5	5.5	14.2	1.1
